SMILES strings stand for the structures. About 83,000 compounds went through this panel and 20% of them were active in at least one assay; those are over-represented in the sample as a whole.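 Negative percent growth values reflect cell death: -40 means 40% of the cells present at the start died, and -100 means all died.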 Unmarked numbers belong to inactive results. Activity calls are given as the source filed them. Rule for the calls: active = growth percent below 10; inactive = the rest.

The assay has as its system MCF7 breast. Briefly: NCI-60 one-dose screen, 48 h (100 = growth as untreated, 0 = no growth, -100 = all killed). The note with it: 10 µM unless noted.
For the compound `c1ccc(Sc2ccccc2)cc1`, the growth was 97.6%.

Regarding `CCCCC(O)c1ccccc1` (centres undefined), the growth was 103%. With `C[N+](C)=c1ccc2nc3c(cc(Nc4ccccc4)c4ccccc43)oc-2c1`, the growth was 32.5%. To `CCc1nc(N)nc(N)c1-c1ccc(Cl)cc1` belongs 67.8%. The result for `FC(F)(F)c1ccc2c(c1)N(CCCN1CCN(C3CC3)CC1)c1ccccc1S2` reads 77.3%; that for `N#CC(=Nc1cccc(F)c1)C1=C(O)c2ccccc2C1=O`, 83.2%.

On to `COC(=O)c1ccccc1N(C)C`, for which the growth is 97.1%. To `COc1ccc(C(=O)C(Br)C(Br)C(=O)O)cc1` (centres undefined) belongs 91.1%. To `COC1=CC(=O)c2nc(Cl)ccc2C1=O` belongs -56.8% (active); to `O=C(NCc1ccco1)Nc1c(Cl)cc(Cl)cc1Cl`, 92.8%; to `O=[N+]([O-])c1cccc(N=Nc2ccc(O)cc2O)c1`, 84.3%.

Consider `CC[N+](C)(CC)CCO`, for which the growth was 103%. The result for `COc1cc(/C=C/C(=O)c2ccccc2)cc(OC)c1OC` reads 9.65% (active); that for `N#Cc1c(N)sc(=S)c2c1CCCC2`, 93.3%; that for `CNc1nc(NC)c2cn[nH]c2n1`, 97.3%. Turning to `NCCC(=O)c1ccc(Cl)cc1`, the growth is 110%. To `C[C@]12CC[C@@H]3c4ccc(OCC(=O)O)cc4CC[C@H]3[C@@H]1CCC2=O` belongs 130%; to `COc1ccc(NC(=O)CCl)cc1`, 64.4%. Consider `O=[N+]([O-])c1ccc(CO)cc1`, for which the growth is 91.1%. The result for `NNc1ccccc1C(=O)O` reads 104%; that for `c1ccc(Cc2ccccc2)cc1`, 113%. `S=c1[nH]ccn1-c1ccccc1Cl`: the growth was 99.5%.

Consider `COc1cc2cc(c1Cl)N(C)C(=O)C[C@H](OC(=O)[C@H](C)N(C)C(C)=O)[C@]1(C)O[C@H]1[C@H](C)[C@@H]1C[C@@](O)(NC(=O)O1)[C@H](OC)C=C/C=C(\C)C2`, for which the growth was 14.2%. As for `NC(=S)N/N=C/c1ccc(N)cc1`, the growth was 94.8%. To `C/C(=N\NC(=O)c1ccccc1N)c1ccccc1O` belongs 5.19% (active); to `O=C(O)c1ccccc1NCc1ccco1`, 97.4%; to `CC(=O)OC(OC(C)=O)C1CCCO1` (centres undefined), 92.1%.

Consider `CC1(C)Nc2cccc3c(N=Nc4ccc(N=Nc5ccccc5)c5ccccc45)ccc(c23)N1`, for which the growth is 79.4%.

Consider `CCCC1(c2ccccc2)NC(=O)NC1=O` (centres undefined), for which the growth was 98.6%. The result for `CC(=O)Nc1c(C)cc(C)cc1C` reads 96.5%; that for `Cc1cc(/C=C/c2ccc3cc(N(C)C)ccc3[n+]2C)c(C)n1-c1ccccc1`, -11.6% (active). The result for `CCOc1ccccc1/C=N/Nc1nc2ccccc2o1` reads 7.97% (active); that for `C=CCc1cc(C(C)=O)cc(OC)c1O`, 106%; that for `Cc1cc(C)c(CC(=O)O)c(C)c1`, 95.9%. The result for `C=CC[N+](C)(C)C` reads 101%; that for `CC(=O)OCC1CCCO1` (centres undefined), 94.2%. On to `CN(C)CCN(Cc1ccccc1)c1ccccc1`, for which the growth was 112%. With `O=C(O)CSCSCC(=O)O`, the growth is 99.6%. On to `COc1cc2c(cc1O)CC[C@@H]1C2CC[C@@]2(C)C1CC[C@@H]2O` (some centres undefined), for which the growth is 16.4%.

Source of the values: PubChem BioAssay (NCI).
